Compounds with a hit are over-represented: about 3.5% of the library has one in this group of screens.
Pf apPOL inh: Pf-apPOL DNA polymerase inhibition. inhibition, % at 10 µM. hit rate 0.25% among 210,000. Recombinant Pf-apPOL, molecular beacon fluorescence, 1.5 h
mHTT-CaM PPI inh: disrupts binding of mutant huntingtin to calmodulin; hit rate 3.6% among 190,000; P42858; AlphaScreen His-mHTT/GST-CaM binding, luminescence; inhibition, % at 15 µM; AID 1671202;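 note: 0% = both proteins with DMSO and 100% = one protein alone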
* marks the source's active call; other numbers are inactive results. Cut-off read from the data, not from the text of the source: active = inhibition above about 50%; inactive = the rest.

Results for Oc1cccc2ccc(/C=C/c3cc4c(cc3Br)OCO4)nc12 ?
Pf apPOL inh: -8; mHTT-CaM PPI inh: 72*

How did COc1ccc(C=C2Oc3c(ccc4c3CN(Cc3ccccn3)CO4)C2=O)cc1OC do in these assays?
Pf apPOL inh: -18; mHTT-CaM PPI inh: -1

What do the screens show for `O=C(Nc1n[nH]c(C(=O)O)n1)c1ccc(Br)cc1`?
Pf apPOL inh: -4; mHTT-CaM PPI inh: 9

What do the screens show for `CC(=O)NCCc1csc(C2CCCN(C(=O)c3ccc4ccccc4n3)C2)n1` (centres undefined)?
Pf apPOL inh: -2; mHTT-CaM PPI inh: -6

What do the screens show for `COc1ccc(OC)c(C=C2SC(=S)N(C(C(=O)O)C(C)C)C2=O)c1` (centres undefined)?
Pf apPOL inh: -38; mHTT-CaM PPI inh: 51*

How did COc1cc(OC)c(OC)cc1/C=C1/CCC/C(=C\c2cc(OC)c(OC)cc2OC)C1=O do in these assays?
Pf apPOL inh: -1; mHTT-CaM PPI inh: 64*

How did Cc1cc(F)ccc1NC(=O)c1cc2n(n1)CCCN(Cc1ccccc1)C2=O do in these assays?
Pf apPOL inh: -2; mHTT-CaM PPI inh: -2

How did COc1ccc(C(=O)Nc2cc(C)ccn2)cc1[N+](=O)[O-] do in these assays?
Pf apPOL inh: 2; mHTT-CaM PPI inh: 1

What do the screens show for `COc1cccc2c1NC(c1ccc(Br)cc1)C1CC=CC21` (centres undefined)?
Pf apPOL inh: 5; mHTT-CaM PPI inh: 58*

Results for O=C1CCCCC1CCCCCCCCCCCO (centres undefined) ?
mHTT-CaM PPI inh: -25

How did O=C(Nc1ccc2c(c1)OCO2)N1CCC(c2nnc(-c3ccco3)s2)CC1 do in these assays?
Pf apPOL inh: -9; mHTT-CaM PPI inh: 4

What do the screens show for `N#CCC[C@H]1CC[C@]2(CCCN(Cc3ccc(Br)cc3)C2)O1`?
Pf apPOL inh: -9; mHTT-CaM PPI inh: 89*

How did Cc1cccc(N2CCN(C(=O)c3ccc(SCc4cccnc4)c([N+](=O)[O-])c3)CC2C)c1 (centres undefined) do in these assays?
Pf apPOL inh: -4; mHTT-CaM PPI inh: 98*

How did O=C(Nc1nnc(-c2ccsc2)o1)c1cc(-c2ccccc2)on1 do in these assays?
Pf apPOL inh: -228; mHTT-CaM PPI inh: -4

What do the screens show for `Cc1ccc(Cn2nnc3c(=O)n(CC(=O)Nc4cccc([N+](=O)[O-])c4)cnc32)cc1`?
Pf apPOL inh: 1; mHTT-CaM PPI inh: 16

How did Cn1nc(C(=O)NCc2ccc(Cl)cc2)c2c1CCN(C(=O)C1CCCCC1)C2 do in these assays?
Pf apPOL inh: -1; mHTT-CaM PPI inh: 93*

Results for COc1cc(C(CCN2CCCC2)c2c(OC)cc(OC)c3c(-c4ccccc4)cc(=O)oc23)cc(OC)c1OC (centres undefined) ?
Pf apPOL inh: -20; mHTT-CaM PPI inh: 58*

How did CCC(=O)N1CCc2c(c(C(=O)NCc3ccc(Cl)cc3)nn2C)C1 do in these assays?
Pf apPOL inh: -8; mHTT-CaM PPI inh: 81*

How did Cc1nn(CCl)c(C)c1[N+](=O)[O-] do in these assays?
mHTT-CaM PPI inh: -6

Results for CCN(CC)c1ccc(/C=C2/C(=O)N(c3nc(-c4ccccc4O)cs3)N=C2C)cc1 ?
Pf apPOL inh: -6; mHTT-CaM PPI inh: 13

What do the screens show for `CS(=O)(=O)N1CCN(C(=O)C2CCCN(c3ccc(-c4ccc(F)cc4)nn3)C2)CC1` (centres undefined)?
Pf apPOL inh: -8; mHTT-CaM PPI inh: -18

How did O=C(Nc1cnc(-c2ccccc2)nc1)c1cc([N+](=O)[O-])cc([N+](=O)[O-])c1 do in these assays?
Pf apPOL inh: 0; mHTT-CaM PPI inh: 4

Results for Cc1ccc(F)cc1NC(=O)Cn1nc(N(C)C)c2ccccc2c1=O ?
Pf apPOL inh: 0; mHTT-CaM PPI inh: -4

What do the screens show for `O=C(Nc1cc(Br)cc2cccnc12)c1ccccc1Br`?
Pf apPOL inh: -5; mHTT-CaM PPI inh: -4

Results for Cc1nc(C)c2c(n1)N(CC1CCCO1)C(=O)CC2 (centres undefined) ?
Pf apPOL inh: 2; mHTT-CaM PPI inh: -2

How did COc1ccc(NC(=NS(=O)(=O)c2ccccc2)c2ccccc2F)cc1 do in these assays?
Pf apPOL inh: 9; mHTT-CaM PPI inh: -4

Results for Fc1ccccc1CN1CCc2nc(N3CCN(c4ccccc4)CC3)ncc2C1 ?
Pf apPOL inh: 4; mHTT-CaM PPI inh: 34

Results for Cc1ccc(NC2=C(N3CCCCC3)C(=O)c3ccccc3C2=O)cc1 ?
Pf apPOL inh: 5; mHTT-CaM PPI inh: 68*

What do the screens show for `O=C(Nc1nnc(C2CC(=O)N(c3ccccc3)C2)o1)c1cccs1` (centres undefined)?
Pf apPOL inh: -5; mHTT-CaM PPI inh: 56*

What do the screens show for `Cc1cc(C(=O)N2CC(c3nc4ccccc4[nH]3)C2)no1`?
Pf apPOL inh: -2; mHTT-CaM PPI inh: -10

How did CCn1c(N2CCC(C(=O)NCc3cccs3)CC2)cc(=O)n(C)c1=O do in these assays?
Pf apPOL inh: -3; mHTT-CaM PPI inh: 62*

Results for CCOc1ccc2c(c1)-c1c(ssc1=S)C(C)(C)N2C ?
mHTT-CaM PPI inh: 97*

What do the screens show for `O=C(NCC(=O)N1CCCc2ccccc21)c1ccc(Br)o1`?
Pf apPOL inh: 2; mHTT-CaM PPI inh: -6

Results for N#C/C(=C\c1cc2c(cc1Br)OCO2)c1ccc([N+](=O)[O-])cc1 ?
Pf apPOL inh: 3; mHTT-CaM PPI inh: 7

Results for COc1ncccc1CNC(=O)c1ccc(C#N)cc1 ?
Pf apPOL inh: 0; mHTT-CaM PPI inh: -9

How did Cc1cccc(CN2CCCn3nc(C(=O)Nc4ccc(F)cc4C)cc3C2=O)c1 do in these assays?
Pf apPOL inh: 74*; mHTT-CaM PPI inh: 6

What do the screens show for `CCCC1(C)NC(=S)N(c2ccccc2)N1` (centres undefined)?
mHTT-CaM PPI inh: -5

Results for O=C(c1ccc(Cl)cc1)N1CCCC2(CC(c3cccc(Cl)c3)=CO2)C1 (centres undefined) ?
Pf apPOL inh: -2; mHTT-CaM PPI inh: -9

How did COC(=O)c1ccc(OCC2c3cc(OC)c(OC)cc3CCN2C(=O)c2cc(OC)cc(OC)c2)cc1 (centres undefined) do in these assays?
Pf apPOL inh: -2; mHTT-CaM PPI inh: -3

Results for COc1ccc(-c2noc(C3CCCN3C(=O)c3ccc(C#N)cc3F)n2)cc1 (centres undefined) ?
Pf apPOL inh: -1; mHTT-CaM PPI inh: 10

Results for O=C(NCc1cc(-c2ccco2)on1)c1ccc(F)c(F)c1 ?
Pf apPOL inh: 1; mHTT-CaM PPI inh: -4

Results for COc1ccc2c(c1)CN(c1ccccc1I)CO2 ?
Pf apPOL inh: -1; mHTT-CaM PPI inh: 44

How did CN(C)C=CC(=O)c1ccccc1 do in these assays?
Pf apPOL inh: -1

What do the screens show for `O=C(c1cc(F)ccc1F)N1CCC(CCOCc2ccc(F)cc2)CC1`?
Pf apPOL inh: -8; mHTT-CaM PPI inh: -21

How did COCCN=C1Nc2ccccc2NC12CCCN(S(=O)(=O)c1cccs1)C2 (centres undefined) do in these assays?
Pf apPOL inh: -8; mHTT-CaM PPI inh: 20

What do the screens show for `CCOc1ccc(C2CC(c3ccccc3O)=NN2)cc1` (centres undefined)?
Pf apPOL inh: -1; mHTT-CaM PPI inh: 17

What do the screens show for `O=C(COc1ccc(F)cc1F)Nc1cccc(-c2ccc(N3CCOCC3)nn2)c1`?
Pf apPOL inh: -1; mHTT-CaM PPI inh: -2

How did COc1ccc(OCC(=O)Nc2cc(-c3nc4ncccc4o3)ccc2C)cc1 do in these assays?
Pf apPOL inh: -3; mHTT-CaM PPI inh: 8

Screening data from PubChem BioAssay.
